# The supplement of paper PMC10515830
# Where a name gives a salt, the structure may show the parent alone.
# Assays:
# Conditions in all cases: 10 µM; exposure time 6 h
# [1] = tested on: Danio rerio larvae (5 dpf); test: difference in excitability vs DMSO (percentage points); higher = more excitable than DMSO
# Method in brief: (§1)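 Library compounds were tested at 10 µM final in 100 µL egg water on wild-type 5 dpf zebrafish larvae in 96-well plates for 6 h, with 48 larvae per compound. After 3 h, plates at 28.5 ℃ were imaged every 6 s during a 3-h run of moving lines and 100 ms, 400Hz tones. Behaviours were quantified by Z-LaP Tracker and reported as the compound mean less the vehicle control mean, in percentage points.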
# [2] = tested on: Danio rerio larvae (5 dpf); test: difference in startle response vs DMSO (percentage points); higher = stronger startle than DMSO
# Method in brief: as §1
# [3] = tested on: Danio rerio larvae (5 dpf); test: difference in activity during first hour vs DMSO (percentage points); higher = more activity than DMSO
# Method in brief: as §1
# [4] = tested on: Danio rerio larvae (5 dpf); test: difference in habituation to acoustic stimuli vs DMSO (percentage points); higher = more habituation than DMSO
# Method in brief: as §1
# [5] = tested on: Danio rerio larvae (5 dpf); test: difference in combined optomotor response to red, green and blue moving lines vs DMSO (percentage points); higher = stronger optomotor response than DMSO
# Method in brief: as §1
SMILES,difference in excitability [1],difference in startle response [2],difference in activity during first hour [3],difference in habituation to acoustic stimuli [4],difference [5]
CNNCc1ccc(C(=O)NC(C)C)cc1 [Procarbazine (hydrochloride)],0.724,-0.558,6.39,-5.35,4.87
COc1c(C)c2c(c(O)c1C/C=C(\C)CCC(=O)O)C(=O)OC2 [Mycophenolic Acid],2.6,4.16,-1.66,-0.729,8.73
CC/C=C\C/C=C\C/C=C\C/C=C\C/C=C\CCCC(=O)OCC [Eicosapentaenoic Acid ethyl ester],11.7,2.48,-7.19,3.98,7.27
CC(C)(C#N)c1cc(Cn2cncn2)cc(C(C)(C)C#N)c1 [Anastrozole],1.93,-2.98,-4.84,-5.36,7.09
Cc1c(C(=O)Nc2ccc(N3C[C@@H](C)O[C@@H](C)C3)nc2)cccc1-c1ccc(OC(F)(F)F)cc1 [LDE225 (phosphate)],13,-4.4,-2.84,-4.9,3.16
CCOc1ccc2ccccc2c1C(=O)N[C@@H]1C(=O)N2[C@@H]1SC(C)(C)[C@@H]2C(=O)O [Nafcillin (sodium salt hydrate)],3.99,-0.0381,19.4,-2.07,5.58
CC1=NN(c2ccccc2)C(=O)C1,2.26,-0.112,-1.37,-1.34,4.56
CC1(C)O[C@@H]2C[C@H]3[C@@H]4CCC5=CC(=O)CC[C@]5(C)[C@@]4(F)[C@@H](O)C[C@]3(C)[C@]2(C(=O)CCl)O1 [Halcinonide],-1.92,2.79,7.26,9.28,6.48
Cc1cc(C(=O)NNCc2ccccc2)no1 [Isocarboxazid],9.42,3.52,-14,-2.77,4.57
CN(C)CC/C=C1/c2ccccc2COc2ccc(CC(=O)O)cc21 [Olopatadine (hydrochloride)],2.11,-1.34,-6.94,3.84,2.97
CN1CCC(=C2c3ccccc3C=Cc3ccccc32)CC1 [Cyproheptadine (hydrochloride hydrate)],6.61,-4.47,-3.08,-11.2,-16.4
NS(=O)(=O)c1cc2c(cc1C(F)(F)F)NC(Cc1ccccc1)NS2(=O)=O (stereo not given) [Bendroflumethiazide],1.38,-5.47,3.78,-7.63,-4.26
CC[C@]1(O)C[C@@H]2CN(CCc3c([nH]c4ccccc34)[C@@](C(=O)OC)(c3cc4c(cc3OC)N(C)[C@H]3[C@@](O)(C(=O)OC)[C@H](OC(C)=O)[C@]5(CC)C=CCN6CC[C@]43[C@@H]65)C2)C1 [Vinblastine (sulfate)],11.1,-3.06,-6.36,-2.13,-3.97
CNCCC=C1c2ccccc2CCc2ccccc21 [Nortriptyline (hydrochloride)],3.17,4.3,-17.9,-3.34,-2.39
CC(C)(C)NC(=O)[C@@H]1CN(Cc2cccnc2)CCN1C[C@@H](O)C[C@@H](Cc1ccccc1)C(=O)N[C@H]1c2ccccc2C[C@H]1O [Indinavir (sulfate)],-11.9,-2.27,1.38,11.2,-0.405
CC(=O)NCCCS(=O)(=O)O [Acamprosate (calcium salt)],5.62,1.29,-8.55,7.23,4.69
CC1=C(CC(=O)O)c2cc(F)ccc2/C1=C\c1ccc([S+](C)[O-])cc1 (stereo not given) [Sulindac],6.96,0.529,10.8,0.634,-2.61
C[C@](N)(Cc1ccc(O)c(O)c1)C(=O)O [L-(-)-α-Methyldopa],2.76,-2.74,3.45,-1.83,6
Cc1ccc(O)c([C@H](CCN(C(C)C)C(C)C)c2ccccc2)c1 [Tolterodine (tartrate)],11.1,-0.221,-20.3,-5.38,-10.6
CC(C)NCC(O)COc1ccc(COCCOC(C)C)cc1 (stereo not given) [Bisoprolol (hemifumarate)],2.44,8.3,0.00157,3.42,-3.86

SMILES,difference in excitability [1],difference in startle response [2],difference in activity during first hour [3],difference in habituation to acoustic stimuli [4],difference [5]
C#C[C@]1(O)CC[C@H]2[C@@H]3CCC4=CCCC[C@@H]4[C@H]3C(=C)C[C@@]21CC [Desogestrel],16.3,-10.3,30.8,-6.42,-15.3
C[C@H](CCC(=O)O)[C@H]1CC[C@H]2[C@@H]3[C@H](O)C[C@@H]4C[C@H](O)CC[C@]4(C)[C@H]3C[C@H](O)[C@]12C [Cholic Acid],-2.04,2.75,8.68,3.98,-1.08
N=C(NCCCCCCNC(=N)NC(=N)Nc1ccc(Cl)cc1)NC(=N)Nc1ccc(Cl)cc1 [Chlorhexidine (hydrochloride)],11.8,-11,-19.9,-10.2,-17.6
CC(C)CN(C[C@@H](OP(=O)(O)O)[C@H](Cc1ccccc1)NC(=O)O[C@H]1CCOC1)S(=O)(=O)c1ccc(N)cc1 [Fosamprenavir (calcium salt)],0.179,4.76,22.4,-2.19,5.16
COC(=O)C1=C(C)NC(C)=C(C(=O)OCC(C)C)C1c1ccccc1[N+](=O)[O-] (stereo not given) [Nisoldipine],7.56,-9.87,0.119,-9.06,-16.9
O=C1NC(=O)C(c2ccccc2)(c2ccccc2)N1 [Phenytoin],-0.551,-0.35,-12.3,5.69,0.724
C[C@@H]1C/C=C/C=C/C=C/C=C/[C@H](O[C@@H]2O[C@H](C)[C@@H](O)[C@H](N)[C@@H]2O)C[C@@H]2O[C@](O)(C[C@@H](O)C[C@H]3O[C@@H]3/C=C/C(=O)O1)C[C@H](O)[C@H]2C(=O)O [Natamycin],2.79,-1.51,0.445,3.82,3.97
COc1cc(CNC(=O)CCCC/C=C/C(C)C)ccc1O [Capsaicin],12.5,8.06,-6.37,-0.624,5.27
Cc1ccc(Sc2ccccc2N2CCNCC2)c(C)c1 [Vortioxetine (hydrobromide)],-0.102,7.18,-8.07,-14.1,-11.4
COc1ccc2[nH]c([S+]([O-])Cc3ncc(C)c(OC)c3C)nc2c1 (stereo not given) [Omeprazole],14.6,-0.657,-0.859,0.506,5.66
OB1OCc2cc(F)ccc21,13.7,-1.36,-11.7,2.38,4.85
FC(F)OC(Cl)C(F)(F)F (stereo not given) [Isoflurane],11.1,8.95,-15.9,-1.84,-13
NC(=O)c1cn(Cc2c(F)cccc2F)nn1 [Rufinamide],3.01,4.27,8.13,0.975,7.5
C[C@@H]1CCN(C(=O)CC#N)C[C@@H]1N(C)c1ncnc2[nH]ccc12,-2.24,-4.49,-6.58,-6.59,6.98
C[C@@H](Oc1cc(-c2cnn(C3CCNCC3)c2)cnc1N)c1c(Cl)ccc(F)c1Cl [(R)-Crizotinib],11.1,-4.49,-3.18,0.409,-0.753
CNCC[C@@H](Oc1ccccc1C)c1ccccc1 [Atomoxetine (hydrochloride)],21.7,-9.34,-21.4,-3.36,-0.351
O=S(=O)(O)CCS [Mesna],-4.43,2.29,12.8,-1.88,6.5
CN(C)CC(c1ccc(O)cc1)C1(O)CCCCC1 (racemic) [(±)-O-Desmethyl Venlafaxine],18.2,-5.6,-19.3,-8.93,-5.4
CC(C)C[C@H](NC(=O)CNC(=O)c1cc(Cl)ccc1Cl)B1OC(=O)C(CC(=O)O)(CC(=O)O)O1,-1.67,1.83,2.45,4.21,5.88
